Assay outcomes deposited in PubChem by National Center for Advancing Translational Sciences (NCATS).
KinaseGlo FLuc = Counterscreen for Luciferase (Kinase-Glo TM) Inhibition; Kinase-Glo luciferase, ATP luminescence, 8 min; actives 0.28% (n = 200,000); Potency, µM (top dose mostly 38.3 µM), for the others: top-dose activity change, negative = inhibition, usual class: inhibitors; AID 1379, 2008; further: nearly all actives have a fitted effect of over 60% in size
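Compound is pinned into ATP-containing buffer (10 uM ATP, imidazole pH 7.2, 7 mM MgCl2). Kinase-Glo luciferase reagent is then added. Light output is recorded following an 8-min room-temperature incubation.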
Gal4-VP16 FLuc = VP16 counterscreen qHTS for inhibitors of ROR gamma transcriptional activity. Drosophila S2 Gal4-VP16 UAS-luciferase, luminescence, 20 h. Potency, µM (highest dose often 53.6 µM), for inactives: at the highest dose activity, negative = inhibition, most hits filed as inhibitors. actives 3.5% (n = 310,000). AID 2546, 2010;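 further: Gal4-VP16 expression switched on by copper sulfate through the metallothionein promoter; nearly all actives have a fitted effect of over 50% in size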
RORg inh = qHTS for inhibitors of ROR gamma transcriptional activity. actives 5.4% (n = 310,000). Nuclear receptor ROR-gamma (Mus musculus), P51450. Drosophila S2 Gal4-RORgamma UAS-luciferase reporter, 20 h. Potency, µM (titrated, usually from 53.6 µM), without a hit: at the top dose activity change, negative = inhibition, usual class: inhibitors; further: nearly all actives have a fitted effect of over 60% in size
Target sequence (P51450 whole entry, looked up, the tested form may be a part): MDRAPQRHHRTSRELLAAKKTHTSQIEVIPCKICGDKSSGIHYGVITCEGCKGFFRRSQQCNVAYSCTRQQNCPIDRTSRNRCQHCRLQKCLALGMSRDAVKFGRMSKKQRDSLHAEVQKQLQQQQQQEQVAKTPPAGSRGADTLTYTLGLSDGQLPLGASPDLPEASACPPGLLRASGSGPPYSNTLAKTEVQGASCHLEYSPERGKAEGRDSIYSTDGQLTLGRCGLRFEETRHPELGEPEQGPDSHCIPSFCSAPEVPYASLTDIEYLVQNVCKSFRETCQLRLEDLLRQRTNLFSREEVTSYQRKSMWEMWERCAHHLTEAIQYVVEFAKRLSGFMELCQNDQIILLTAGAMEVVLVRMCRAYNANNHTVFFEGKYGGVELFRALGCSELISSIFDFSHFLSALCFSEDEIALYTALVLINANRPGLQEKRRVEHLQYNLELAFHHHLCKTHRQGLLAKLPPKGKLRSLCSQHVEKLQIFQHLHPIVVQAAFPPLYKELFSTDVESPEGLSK
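Luminescence from a UAS-regulated Photinus luciferase reporter in stably transfected Drosophila Schneider cells is measured; decreased signal marks ROR gamma inhibition. Fusion expression is induced by 700 uM copper sulfate for 20 hr.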
An asterisk follows results filed as active; u = inconclusive; x = no result shown; [ ] = dose if it differs, or a comment. In the library only some 6.2% were active in any assay of this set; here they are far more common. The call rests on the fitted dose curve; in most records, active means well fitted curve in the direction sought with a large enough effect; inconclusive means small, poorly fitted or top-dose-only effect, or another doubt; inactive means no such curve, though single readings can be large; an effect the other way counts as inactive or inconclusive. On the % scale 0 is the no-effect control and ±100 the full control effect; potency means the concentration at half of the fitted maximal effect.

SMILES | KinaseGlo FLuc | Gal4-VP16 FLuc | RORg inh
Cc1ccc(Oc2coc3cc(O)ccc3c2=O)cc1 | x | -3% | -7%
COc1ccc(C(=O)NC(=S)Nc2ccccc2N2CCCCC2)cc1[N+](=O)[O-] | 0% | 1µM* | u
COc1cc(NC(=O)CCC2CCCC2)cc(-n2cnnn2)c1 | -3% | -3% | 27%
COc1ccc(S(=O)(=O)N2CCCN(S(=O)(=O)c3ccc(OC)cc3C)CC2)c(C)c1 | 0% | -4% | u
O=C(N/N=C/c1cc(Br)ccc1O)Nc1ccccc1 | -1% | 11µM* | 2.5µM*
COc1cnc(N(C)C)nc1Sc1ccc(Cl)cc1 | -7% | -9% | 25%
CSCc1cc(N(C)C)nc(SCc2ccc(Cl)c(Cl)c2)n1 | -5% | u | 11µM*
Cc1cccc(OCC(=O)Nc2cc(C)c(C)cc2O)c1 | -7% | -28% | 3.5µM*
O=C(Nc1ccc(Cl)cn1)c1cc2ccccc2o1 | -9% | u | -29%
COCCNC(=O)C(=O)N/N=C(\C)CC(=O)Nc1ccc2c(c1)OCO2 | -1% | 24% | 3%
COc1ccccc1NC(=O)Nc1ccnn1C1CCN(C(=O)c2cccnc2)CC1 | x | 5% | 8%
C=CCN(C(=O)C1=NN(C2CCS(=O)(=O)C2)C(=O)CC1)c1nc(-c2ccc([N+](=O)[O-])cc2)cs1 (configuration not stated) | -2% | 25% | 9%
CCCc1ccc(C(C)NC(=S)NC2CCCCC2)cc1 (configuration not stated) | x | 3.5µM* | 2.5µM*
O=C(NC(=O)c1ccccc1O)c1ccc2c(c1)CCO2 | x | u | 5µM*
NC(=O)c1ncc(C(F)(F)F)cc1Oc1cccc(C(F)(F)F)c1 | -7% | 5% | 12%
O=C(COc1ccc(C(=S)N2CCOCC2)cc1)Nc1ccccc1C(F)(F)F | 0% | -11% | -2%
COc1ccc2nc(NNC(=O)c3cc(=O)c4ccccc4o3)sc2c1 | x | u | 8.9µM*
COc1cc(Br)c(-c2sc(Nc3ccccc3)n[n+]2-c2ccc(F)cc2)cc1OC | x | -20% | 6.3µM*
CCOc1ccc(Cl)cc1S(=O)(=O)NCc1ccccn1 | -1% | u | u
c1ccc(COC[C@@H]2CO2)cc1 | x | 2% | -1%
CC(C)(C)NC(=S)NNC(=O)c1ccccc1Cl | 3% | 1.4µM* | 0.45µM*
N#C/C(=C(/O)COC(=O)CCC1CCCCC1)c1nc2ccccc2[nH]1 | -1% | 10µM* | 11µM*
CCN(CC)C(=O)COc1ccc(/C=C(\C#N)S(=O)(=O)c2ccccc2)cc1OC | 2% | 4% | 0%
N#Cc1cccc(NC(=O)N2CC3(CCN(C(=O)c4cccc(F)c4)CC3)C2)c1 | 2% | 10% | -15%
CCOC(=O)CON1C(=O)C(=O)N(OCC(=O)OCC)[C@H]2CCCC[C@H]21 | x | -6% | -5%
SMILES | KinaseGlo FLuc | Gal4-VP16 FLuc | RORg inh
CCCCCCCCCCCCCCCCOCC(CO)OC (configuration not stated) | 2% | -16% | 21%
COC(=O)c1sccc1NC(=O)Nc1ccccc1C | x | -1% | 24%
Cc1ccc(CNC(=O)CCS(=O)(=O)c2ccc3c(c2)NC(=O)CS3)cc1 | x | 2% | 0%
COC(=O)CC1Oc2cc3oc4c(c3cc2O1)C(=O)CC(C)(C)C4 (configuration not stated) | -2% | u | 5µM*
O=C(CCN1C(=O)/C(=C\c2ccccc2)SC1=S)NNC(=O)c1ccncc1 | x | 3% | -21%
CCN(C(=O)CC(C)C)c1nnc(Cn2nnc3ccccc32)s1 | 1% | u | 18%
COc1cccc(-c2cncnc2NCCc2c[nH]c3ccc(OC)cc23)c1 | x | u | -13%
COc1cc(C(=O)NCCNc2nc3c(C)c(C)ccc3cc2C#N)cc(OC)c1OC | x | 14% | 12%[1.91 µM]
O=C(NCCCn1ccnc1)c1ccc(Cl)s1 | x | 1% | -5%
COc1ccc(C(=O)CC(Nc2ccc([N+](=O)[O-])cc2)c2ccc(OC)cc2)cc1 (configuration not stated) | 0% | 3%[0.365 µM] | -3%
COc1ccc(-c2cc(=O)c3c(O)c(OC)c(OC)c(OC)c3o2)cc1 | 0% | 8% | -20%
